In PubChem BioAssay (NCATS) one finds Potency and outcome data, which are given here for 26 compounds.

Assay [1] in a line: Quantitative high throughput screen for delayed death inhibitors of the malarial parasite plastid, 96 hour incubation (AID 488745). Also: nearly all actives have a fitted effect of over 70% in size. Also: potency is read from the fitted curve at half-maximal effect. Summed up: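 Decreased firefly luciferase luminescence indicates inhibited growth of reporter-integrated P. falciparum after two generations (96 h, 37 C, 5% CO2). Infected erythrocytes at 0.1% parasitemia, 2% hematocrit, in Albumax-supplemented RPMI 1640.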

Assay [2] can be described thus: Quantitative high throughput screen for delayed death inhibitors of the malarial parasite plastid, 48 hour incubation (AID 488752). Also: nearly all actives have a fitted effect of over 65% in size. Also: potency is read from the fitted curve at half-maximal effect. Summed up: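 One-generation (48 h) growth assay: a decrease in luciferase signal from an integrated reporter in P. falciparum-infected red cells (0.1% parasitemia, 2% hematocrit) after compound exposure at 37 C indicates parasite inhibition.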

Assay [3] has as its target Thioredoxin reductase 1, cytoplasmic (Rattus norvegicus) (UniProt O89049). As to the kind of experiment: qHTS Assay for Substrates of Mammalian Selenoprotein Thioredoxin Reductase 1 (TrxR1) (AID 488772).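 Also: series mostly up to about 57 µM; a drop in NADPH fluorescence below the no-compound background marks a TrxR1 substrate.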 Summed up:
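In this dual-purpose format, potential substrates are identified from the first fluorescence read after selenite addition, not from the 8-minute delta. Rat enzyme is preincubated with NADPH and then with compound at ~22 deg C.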
A general note: Quantitative high-throughput screening tests each substance at several concentrations.

The target is the same in assay [4]. As to the kind of experiment: qHTS Assay for Inhibitors of Mammalian Selenoprotein Thioredoxin Reductase 1 (TrxR1) (AID 488773). Also: nearly all actives have a fitted effect of over 40% in size. Also: potency is read from the fitted curve at half-maximal effect. The conditions noted are these: Potency: inhibition. The essentials: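 Inhibition is scored from the loss of NADPH fluorescence between first and last reads of an 8-min kinetic run. Selenite (400 uM) was the substrate, added after 15 min compound preincubation at room temperature.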

The target in assay [5] is Flap endonuclease 1 (Homo sapiens) (UniProt P39748). Nature of the assay: qHTS Validation Assay for the Inhibitors of Human Flap endonuclease 1 (FEN1) (AID 488816). Also: potency is read from the fitted curve at half-maximal effect. The essentials: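 Steps: add FEN1 (10 nM reagent) or buffer only; pin compounds; hold 15 min at room temperature; start with substrate, 50 nM final; read at 0 and 15 min; correct, normalize and fit a four-parameter Hill curve.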

Assay [6] deals with M-phase phosphoprotein 8 (Homo sapiens) (UniProt Q99549). Nature of the assay: qHTS Validation Assay for Inhibitors for MPP8 Chromodomain Interactions with Methylated Histone Tails (AID 488949).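 Also: AlphaScreen signal from MPP8 chromodomain bound to biotinylated H3K9me3 peptide; top concentration of the series differs between compounds; nearly all actives have a fitted effect of over 55% in size.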 Summed up:
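AlphaScreen proximity signal from streptavidin donor and Ni-chelate acceptor beads (10 ug/mL each) reported binding of MPP8 to trimethyl-K9 H3(1-18) peptide, both at 50 nM. The complex formed 30 min before a 30 min compound exposure at room temperature, in PBS pH 7.4.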

Assay [7] addresses Chromobox protein homolog 1 (Homo sapiens) (UniProt P83916). As to the kind of experiment: qHTS Validation Assay for Inhibitors of HP1-beta Chromodomain Interactions with Methylated Histone Tails (AID 488953). Also: nearly all actives have a fitted effect of over 50% in size. Also: potency is read from the fitted curve at half-maximal effect. Summed up:
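AlphaScreen proximity signal from streptavidin donor and nickel chelate acceptor beads (final 10 ug/mL) after 30 min dark incubation. Compounds had 30 min at room temperature with preformed complex of 50 nM HP1-beta and 50 nM b-H3(1-18)K9me3 in PBS pH 7.4 with 0.01% Tween-20.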

Assay [8] has as its target Methanococcus maripaludis chaperonin (MmCpn) (UniProt Q6LX38). As to the kind of experiment: High-Throughput Screening for Modulators of Cytosolic Chaperonin Activity: MmCpn Primary Screen (AID 488978).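 Also: 50 nM MmCpn enzyme hydrolysing 30 µM ATP at 37 °C.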 Summed up: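 ATPase activity of 50 nM MmCpn was assayed with 30 uM ATP, 10 minutes at 37C, after a 5 min compound preincubation at room temperature. ADP production was read as HTRF emission at 590 and 665 nm.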

In assay [9] the target is Transient receptor potential cation channel subfamily V member 1 (Homo sapiens) (UniProt Q8NER1). Nature of the assay: HTS Assay for Compounds that Act as Enhancers of the Vanilloid Receptor 1 (AID 488979). Summed up: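 TRPV1-expressing cells loaded with Fluo-8 calcium dye; compounds added and calcium influx read kinetically for 3 min (agonist phase), then capsaicin at EC20 added and read 2 min more for enhancement. Fluorescence ex 480/em 520 nm.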

Assay [10] concerns the target Thyrotropin receptor (Homo sapiens) (UniProt P16473). As to the kind of experiment: qHTS Assay for Antagonists of the Thyroid Stimulating Hormone Receptor (AID 488980). Also: series mostly up to about 58 µM. The essentials:
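Inhibition of cAMP raised by EC80 TSH (4 nM final) was read by HTRF, with lysate cAMP competing against cAMP-d2 for cryptate antibody after 30 min at room temperature. The cells were transfected HEK293 held in phosphodiesterase inhibitor RO 20-1724 at 70 uM.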

Records with an inconclusive call do not appear. The source made the active and inactive calls. Calls follow the shape of the dose curve; as a rule, active = well fitted curve in the direction sought with a large enough effect; inconclusive = small, poorly fitted or top-dose-only effect, or another doubt; inactive = no such curve, though single readings can be large; an effect the other way counts as inactive or inconclusive.

Methanococcus maripaludis chaperonin (MmCpn), sequence (Q6LX38 1-543): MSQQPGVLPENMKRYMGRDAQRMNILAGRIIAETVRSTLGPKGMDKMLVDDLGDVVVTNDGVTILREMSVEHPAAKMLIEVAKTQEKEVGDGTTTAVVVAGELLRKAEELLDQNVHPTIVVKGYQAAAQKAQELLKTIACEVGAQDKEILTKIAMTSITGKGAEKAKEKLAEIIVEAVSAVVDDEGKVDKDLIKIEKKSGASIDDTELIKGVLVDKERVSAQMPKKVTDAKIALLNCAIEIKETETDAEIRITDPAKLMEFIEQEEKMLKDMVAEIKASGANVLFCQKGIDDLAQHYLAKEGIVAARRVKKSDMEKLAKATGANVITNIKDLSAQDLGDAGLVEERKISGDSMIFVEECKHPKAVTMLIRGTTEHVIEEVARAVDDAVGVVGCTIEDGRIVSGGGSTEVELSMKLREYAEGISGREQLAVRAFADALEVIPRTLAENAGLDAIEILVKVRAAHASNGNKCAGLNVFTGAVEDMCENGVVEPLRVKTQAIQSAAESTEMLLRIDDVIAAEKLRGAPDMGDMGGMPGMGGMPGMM
Chromobox protein homolog 1 (Homo sapiens), sequence (P83916 whole entry, looked up): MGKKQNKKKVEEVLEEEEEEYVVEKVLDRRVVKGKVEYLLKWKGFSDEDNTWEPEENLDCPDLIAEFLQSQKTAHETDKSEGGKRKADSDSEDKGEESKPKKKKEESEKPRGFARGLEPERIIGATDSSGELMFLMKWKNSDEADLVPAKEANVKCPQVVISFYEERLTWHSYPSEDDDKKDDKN
Thioredoxin reductase 1, cytoplasmic (Rattus norvegicus), sequence (O89049 whole entry, looked up): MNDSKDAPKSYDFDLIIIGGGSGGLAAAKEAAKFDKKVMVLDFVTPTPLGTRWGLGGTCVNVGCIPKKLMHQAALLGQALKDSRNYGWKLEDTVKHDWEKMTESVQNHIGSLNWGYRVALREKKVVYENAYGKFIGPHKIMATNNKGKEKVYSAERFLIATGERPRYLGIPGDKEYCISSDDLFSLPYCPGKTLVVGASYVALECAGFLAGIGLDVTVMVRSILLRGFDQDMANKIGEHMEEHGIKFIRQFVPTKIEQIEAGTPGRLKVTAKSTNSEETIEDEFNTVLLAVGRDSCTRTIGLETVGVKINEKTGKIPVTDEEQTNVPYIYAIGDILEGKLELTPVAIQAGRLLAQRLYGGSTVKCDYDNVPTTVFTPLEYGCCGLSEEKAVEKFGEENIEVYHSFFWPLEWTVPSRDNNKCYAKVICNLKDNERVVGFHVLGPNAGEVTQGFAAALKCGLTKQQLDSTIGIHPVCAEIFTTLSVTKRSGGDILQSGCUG
Flap endonuclease 1 (Homo sapiens), sequence (P39748 whole entry, looked up): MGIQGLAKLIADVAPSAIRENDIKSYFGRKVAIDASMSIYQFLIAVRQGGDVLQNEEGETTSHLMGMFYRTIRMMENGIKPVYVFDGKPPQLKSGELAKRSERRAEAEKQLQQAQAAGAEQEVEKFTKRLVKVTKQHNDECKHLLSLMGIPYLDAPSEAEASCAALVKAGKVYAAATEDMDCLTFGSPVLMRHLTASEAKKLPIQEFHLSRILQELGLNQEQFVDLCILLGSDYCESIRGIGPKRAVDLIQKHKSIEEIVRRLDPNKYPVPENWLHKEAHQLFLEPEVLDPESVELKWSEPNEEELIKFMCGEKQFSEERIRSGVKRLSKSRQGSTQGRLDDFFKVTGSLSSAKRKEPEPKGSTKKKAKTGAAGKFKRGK
Transient receptor potential cation channel subfamily V member 1 (Homo sapiens), sequence (Q8NER1 whole entry, looked up): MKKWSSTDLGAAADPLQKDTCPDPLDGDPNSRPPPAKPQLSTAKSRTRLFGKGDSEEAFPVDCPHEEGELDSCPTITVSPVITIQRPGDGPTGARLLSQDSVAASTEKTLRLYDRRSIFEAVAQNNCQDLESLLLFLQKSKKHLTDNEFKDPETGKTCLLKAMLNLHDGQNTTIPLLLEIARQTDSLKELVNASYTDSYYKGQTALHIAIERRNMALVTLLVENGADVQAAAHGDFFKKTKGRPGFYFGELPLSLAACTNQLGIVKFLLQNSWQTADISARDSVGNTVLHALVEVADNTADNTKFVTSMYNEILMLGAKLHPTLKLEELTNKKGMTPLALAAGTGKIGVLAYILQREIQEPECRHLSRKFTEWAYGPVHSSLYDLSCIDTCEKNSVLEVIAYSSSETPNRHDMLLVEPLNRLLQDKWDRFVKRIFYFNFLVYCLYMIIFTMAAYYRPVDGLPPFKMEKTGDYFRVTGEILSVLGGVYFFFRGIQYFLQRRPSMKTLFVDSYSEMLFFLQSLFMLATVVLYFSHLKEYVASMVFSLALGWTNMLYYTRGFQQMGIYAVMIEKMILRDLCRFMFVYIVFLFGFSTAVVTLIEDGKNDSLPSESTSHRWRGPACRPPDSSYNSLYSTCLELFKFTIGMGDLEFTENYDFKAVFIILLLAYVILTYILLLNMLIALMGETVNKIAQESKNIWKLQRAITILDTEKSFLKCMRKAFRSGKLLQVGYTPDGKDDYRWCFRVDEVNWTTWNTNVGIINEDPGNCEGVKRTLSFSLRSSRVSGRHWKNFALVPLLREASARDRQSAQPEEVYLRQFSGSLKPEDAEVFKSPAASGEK
Thyrotropin receptor (Homo sapiens), sequence (P16473 whole entry, looked up): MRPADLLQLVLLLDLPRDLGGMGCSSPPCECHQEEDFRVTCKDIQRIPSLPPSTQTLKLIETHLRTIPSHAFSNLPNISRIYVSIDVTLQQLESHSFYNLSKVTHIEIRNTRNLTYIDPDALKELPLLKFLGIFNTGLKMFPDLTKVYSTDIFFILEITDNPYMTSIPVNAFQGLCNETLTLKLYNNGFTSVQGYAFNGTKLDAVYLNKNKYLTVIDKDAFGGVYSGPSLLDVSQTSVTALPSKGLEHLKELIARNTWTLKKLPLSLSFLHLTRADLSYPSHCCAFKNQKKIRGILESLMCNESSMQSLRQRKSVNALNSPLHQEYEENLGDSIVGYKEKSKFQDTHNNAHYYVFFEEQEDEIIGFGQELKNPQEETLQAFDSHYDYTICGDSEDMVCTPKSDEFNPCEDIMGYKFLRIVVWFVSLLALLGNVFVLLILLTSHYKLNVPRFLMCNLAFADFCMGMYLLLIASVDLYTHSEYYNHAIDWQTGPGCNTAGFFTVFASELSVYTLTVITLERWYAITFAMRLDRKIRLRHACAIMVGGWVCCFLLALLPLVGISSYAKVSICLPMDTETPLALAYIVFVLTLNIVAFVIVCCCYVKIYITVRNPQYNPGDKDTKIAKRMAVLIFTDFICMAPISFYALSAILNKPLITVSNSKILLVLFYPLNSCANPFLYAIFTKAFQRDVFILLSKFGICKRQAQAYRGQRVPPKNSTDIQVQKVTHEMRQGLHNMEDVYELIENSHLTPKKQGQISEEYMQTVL
M-phase phosphoprotein 8 (Homo sapiens), sequence (Q99549 whole entry, looked up): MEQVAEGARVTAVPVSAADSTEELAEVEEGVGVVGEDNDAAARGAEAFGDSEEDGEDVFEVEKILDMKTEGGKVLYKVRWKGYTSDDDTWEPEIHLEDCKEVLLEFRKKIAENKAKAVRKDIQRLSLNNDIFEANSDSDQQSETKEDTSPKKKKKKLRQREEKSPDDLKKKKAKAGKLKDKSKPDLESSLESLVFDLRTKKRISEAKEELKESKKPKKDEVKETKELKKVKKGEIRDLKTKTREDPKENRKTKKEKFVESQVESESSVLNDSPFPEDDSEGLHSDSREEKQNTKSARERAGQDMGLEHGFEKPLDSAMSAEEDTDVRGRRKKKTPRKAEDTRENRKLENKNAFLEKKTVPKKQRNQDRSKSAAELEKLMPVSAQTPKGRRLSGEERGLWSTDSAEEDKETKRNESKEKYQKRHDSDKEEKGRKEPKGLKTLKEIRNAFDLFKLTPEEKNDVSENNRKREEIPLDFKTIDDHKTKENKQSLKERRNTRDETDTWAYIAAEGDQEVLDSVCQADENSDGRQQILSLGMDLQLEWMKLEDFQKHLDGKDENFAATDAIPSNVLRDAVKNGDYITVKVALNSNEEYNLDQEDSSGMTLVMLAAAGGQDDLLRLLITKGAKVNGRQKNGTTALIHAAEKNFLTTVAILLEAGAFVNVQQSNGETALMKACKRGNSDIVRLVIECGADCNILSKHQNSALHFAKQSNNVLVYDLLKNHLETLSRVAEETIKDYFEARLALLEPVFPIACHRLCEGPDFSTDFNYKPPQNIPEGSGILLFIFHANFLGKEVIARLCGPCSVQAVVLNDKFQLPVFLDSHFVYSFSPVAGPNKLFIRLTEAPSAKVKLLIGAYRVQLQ

Turning to `NCC(CP(=O)(O)O)c1ccc(Cl)cc1` (stereo not given), the Potency entry in assay [1], in assay [2], in assay [4], in assay [5], in [6] and in assay [7] was “inactive” each time. Moreover, the call in [3], in [8] and in [9] was inactive.

Take `OC1CCCCC1N1CCC(c2ccccc2)CC1` (stereo not given): the Potency result in assay [1], in assay [2], in [4], in assay [5] and in [7] was “inactive” each time. Further, the result in assay [3], in [8], in [9] and in assay [10] was inactive.

For `CCOC(=O)c1ncn2c1[C@@H]1CCCN1C(=O)c1cc(OC)ccc1-2`, the Potency result in [1], in [2], in [4], in assay [5] and in assay [7] was “inactive” each time. The outcome in [3], in assay [8] and in assay [9] was inactive.

Consider `NNC(=O)c1ccc(O)cc1`, for which the Potency entry in assay [1], in [2], in [4], in [5] and in assay [7] was “inactive” throughout. The call in assay [3], in assay [8], in assay [9] and in assay [10] was inactive.

With `NC(CCCCCP(=O)(O)O)C(=O)O` (stereo not given), the Potency entry in [1], in assay [2], in assay [4], in assay [5], in assay [6] and in assay [7] was “inactive” each time. The compound was called inactive in assay [3], in [8] and in assay [9].

In the case of `CN1CCc2cccc(Cl)c2CC1`, the Potency entry in assay [1], in [2], in assay [4], in [5], in assay [6] and in assay [7] was “inactive” throughout. The compound was called inactive in assay [3], in assay [8] and in assay [9].

Consider `N[C@@H](CCl)C(=O)O`, for which the Potency result in assay [1], in assay [2], in assay [4], in assay [5] and in assay [6] was “inactive” in each case. Besides, the result in [3], in assay [8] and in assay [9] was inactive.

Consider `CNc1ccc2oc(C[C@H]3O[C@@]4(CC[C@H]3C)O[C@H]([C@H](C)C(=O)c3ccc[nH]3)[C@H](C)C[C@H]4C)nc2c1C(=O)O`, for which the values for the Potency in [1], in assay [2] and in assay [7] were 104 nM (active), 2330 nM (active) and 6 nM (active), respectively. Besides, the result in [3] and in assay [8] was inactive. Further, the Potency result in [4], in assay [5] and in [6] was “inactive” in each case.

For `NC(N)=NOCC[C@H](N)C(=O)O`, the Potency result in assay [1], in [2], in assay [4], in assay [5] and in assay [6] was “inactive” each time. The result in [3], in [8], in [9] and in assay [10] was inactive.

Consider `CN(N=O)c1ccc(O)c(O)c1`, for which the Potency entry in assay [1] and in assay [2] was “inactive” each time. Besides, the compound was classed as inactive in [3], in assay [8] and in assay [9]. Further, the Potency in [4] was 947 nM (active); in assay [5], 2670 nM (active); in assay [7], 1580 nM (active).

On to `Cc1o[nH]c(=O)c1CC(N)C(=O)O` (stereo not given), for which the Potency entry in assay [1], in assay [2], in assay [4] and in assay [5] was “inactive” in each case. For the same compound, the call in assay [3], in assay [8] and in [9] was inactive.

Take `N[C@@]1(C(=O)O)CC[C@@H](C(=O)O)C1`: the Potency entry in [1], in [2], in [4], in assay [6] and in assay [7] was “inactive” each time. In addition, the call in assay [3], in [8] and in assay [9] was inactive.

In the case of `C[C@H](N)CN1CCc2ccc(Br)cc21`, the Potency entry in assay [1], in assay [2], in assay [5] and in assay [6] was “inactive” each time. The compound was called inactive in [3], in assay [8] and in assay [10].

As to `Clc1cc(I)cc(Cl)c1NC1=NCCN1`, the Potency result in assay [1], in [2], in assay [5], in [6] and in assay [7] was “inactive” throughout. Also, the compound was called inactive in assay [3], in assay [8] and in assay [9].

On to `C=CCN1CC[C@]23c4c5ccc(O)c4O[C@@H]2/C(=N/N=C2\CC[C@@]4(O)C6Cc7ccc(O)c8c7[C@@]4(CCN6CC=C)[C@@H]2O8)CC[C@@]3(O)C1C5`, for which the Potency in [1] is 2940 nM (active); in [2], 3290 nM (active); in [4], 11900 nM (active). The result in [3], in assay [8], in assay [9] and in assay [10] was inactive. Moreover, in assay [5], the Potency result was “inactive”.

Consider `CCCCCCC(C)(C)c1ccc([C@@H]2C[C@H](O)CC[C@H]2CCCO)c(O)c1`, for which the figures for the Potency in assay [1] and in assay [2] were 4650 nM (active) and 11700 nM (active), respectively. Also, the Potency entry in [4], in [5] and in assay [6] was “inactive” each time. For the same compound, the call in assay [8], in assay [9] and in assay [10] was inactive.

Regarding `NCCc1c[nH]c2ccc(C(N)=O)cc12`, the Potency entry in [1], in [2], in assay [5], in assay [6] and in assay [7] was “inactive” throughout. The result in assay [3], in [8], in [9] and in assay [10] was inactive.

On to `COc1ccc2[nH]cc(CCN)c2c1`, for which the Potency entry in assay [1], in assay [2], in assay [5], in assay [6] and in assay [7] was “inactive” each time. Moreover, the call in assay [3], in assay [8] and in [9] was inactive.

Regarding `NC(=O)c1ccc(OCC(O)CN2CC=C(c3ccc(F)cc3)CC2)cc1` (stereo not given), the Potency entry in [1], in [2], in [5] and in assay [6] was “inactive” in each case. Besides, the result in assay [3], in assay [8], in [9] and in assay [10] was inactive.

Take `C[N+](C)(C)CC#CCN1CCCC1=O`: the Potency result in assay [1], in assay [2], in assay [5] and in assay [6] was “inactive” throughout. Moreover, the outcome in assay [3], in [8], in assay [9] and in assay [10] was inactive.

For `NC(=O)CI`, the Potency result in [1], in assay [2] and in assay [5] was “inactive” each time. The result in [3], in [8] and in [9] was inactive.

For `NCC(O)c1cc(O)c(O)cc1F` (stereo not given), the Potency entry in assay [1] and in assay [2] was “inactive” throughout. Further, the compound was classed as inactive in assay [3], in assay [8], in assay [9] and in [10]. The Potency in [5] was 2670 nM (active).

For `CCCn1c(C)c(C(=O)c2ccc3ccccc3c2)c2ccccc21`, the Potency result in [1], in [2], in assay [5] and in assay [7] was “inactive” in each case. In addition, the result in assay [3], in assay [8], in assay [9] and in assay [10] was inactive.

For the compound `N[C@@H](Cn1oc(=O)[nH]c1=O)C(=O)O`, the Potency result in assay [1], in assay [2], in assay [5], in [6] and in assay [7] was “inactive” each time. Besides, the call in assay [3], in assay [8] and in assay [9] was inactive.

For `CC(C)(C)c1o[nH]c(=O)c1CC(N)C(=O)O` (stereo not given), the Potency entry in assay [1], in [2], in assay [6] and in assay [7] was “inactive” in each case. Also, the compound was classed as inactive in assay [3], in assay [8], in [9] and in assay [10].

Take `CC12NC(Cc3ccccc31)c1ccccc12` (stereo not given): the Potency result in assay [1], in assay [2], in [5], in assay [6] and in [7] was “inactive” throughout. Moreover, the outcome in assay [3], in assay [8] and in [9] was inactive.
